Records with an inconclusive call do not appear. Where a call stands in place of a potency, no number is given. Activity calls are given as the source filed them. Calls follow the shape of the dose curve; as a rule, active = well fitted cell-killing curve with a large enough effect in the repeat runs; inconclusive = weak or mixed curves, or effect the other way; inactive = flat fitted curve, though single readings scatter.
Experiment: qHTS RealTime-Glo MT Cell Viability Assay in HEK293 cells - 8 hour (AID 1224887); also: nearly all actives have a fitted effect of over 50% in size
Conditions: RealTime-Glo luminescence; series mostly up to 76.8 µM
Source text: U.S. Tox21 Program National Center for Advancing Translational Sciences [NCATS] NIH Chemical Genomics Center [NCGC] U.S. Environmental Protection Agency [EPA] National Institutes of Environmental Health Sciences [NIEHS] National Toxicology Program [NTP] U.S. Food and Drug Administration [FDA] Tox21 Assay Overview: Measure of cell viability is critical in the cell-base assay. Analysis of cell viability is necessary for the characterization of cell responses to cytotoxic drugs and environmental stress. A RealTime-Glo MT Cell Viability Assay to monitor cell viability in real time of continues cell culture during 40 hours of compound treatment was used to screen Tox21 10K library compounds in Hek293 cells. The RealTime-Glo MT Cell Viability Assay is a nonlytic, homogeneous, bioluminescent method to measure cell viability in real time using a simple, plate-based method. The assay involves adding NanoLuc luciferase and a cell-permeant prosubstrate to cells in culture. Viable cells reduce the proprietary prosubstrate to generate a substrate for NanoLuc luciferase. This substrate diffuses from cells into the surrounding culture medium, where it is rapidly used by the NanoLuc Enzyme to produce a luminescent signal. The signal correlates with the number of viable cells, making the assay well suited for cytotoxicity studies.
Tox21 Assay Protocol Summary: The mixture of Hek293 cell suspension and reagents were dispensed at 600cells/6 ul/well in 1536-well tissue culture treated black solid bottom plates using a Multidrop dispenser. After the assay plates were incubated at a 37 C/5% CO2 incubator for 5 hours, 23 nL of compounds dissolved in DMSO, positive and negative controls was transferred to the assay plate by a pintool work station. The plates were incubated at 37 C for 40 hours. The luminescence intensity were measured at 0h, 8h, 16h, 24h, 32h and 40h time points using ViewLux plate reader during compound treatment.
In the case of N#CCCO, the Potency is reported as “inactive”.
For C[C@@H](Oc1ccc(Cl)cc1Cl)C(=O)O, the Potency was “inactive”.
For CCS(=O)(=O)c1cccnc1S(=O)(=O)NC(=O)Nc1nc(OC)cc(OC)n1, the Potency was “inactive”.
With BrCC(Br)c1ccccc1 (stereo not given) the Potency was “inactive”.
For COc1ccc([N+](=O)[O-])cc1O, the Potency was “inactive”.
In the case of CCSC(C)CC1CC(=O)C(/C(CC)=N/OC/C=C/Cl)=C(O)C1 (stereo not given), the Potency is reported as “inactive”.
In the case of CC(C)OS(C)(=O)=O, the Potency is reported as “inactive”.
For O=C(O)c1cc[c]([Hg][Cl])cc1, the Potency was 34.7 µM (active).
With CC(O)C#N (stereo not given) the Potency was “inactive”.
For Cc1cc(SCc2sc(-c3ccc(C(F)(F)F)c(F)c3)nc2C)ccc1OCC(=O)O, the Potency was “inactive”.
In the case of c1ccc2cc3c(cc2c1)-c1cccc2cccc-3c12, the Potency is reported as “inactive”.
In the case of CC1CCC(C(C)C)C(OC(=O)c2ccccc2N)C1 (stereo not given), the Potency is reported as 34.2 µM (active).
For C[C@]12CC[C@H](O)C[C@H]1CC[C@@H]1[C@@H]2C[C@@H](O)[C@]2(C)[C@@H](C3=CC(=O)OC3)CC[C@]12O, the Potency was “inactive”.
With C[CH2][Hg][N]1C(=O)C2C(C1=O)C1(Cl)C(Cl)=C(Cl)C2(Cl)C1(Cl)Cl (stereo not given) the Potency was 3.69 µM (active).
In the case of CCCCOCN(C(=O)CCl)c1c(CC)cccc1CC, the Potency is reported as “inactive”.
In the case of Cn1cc(C2=C(c3cn(C4CCN(Cc5ccccn5)CC4)c4ccccc34)C(=O)NC2=O)c2ccccc21, the Potency is reported as “inactive”.
With CCc1nn(C)c(C(=O)NCc2ccc(C(C)(C)C)cc2)c1Cl the Potency was 4.36 µM (active).
With COc1cc(N)c(Cl)cc1C(=O)NC1CN2CCC1CC2 (stereo not given) the Potency was “inactive”.
For CCCCCCCCc1ccc(O)cc1, the Potency was 6.76 µM (active).
In the case of CC(=O)Nc1ccc2c(c1)Cc1ccccc1-2, the Potency is reported as “inactive”.
In the case of CC[C@H]1C[C@@H]2C[C@H]3c4[nH]c5ccc(OC)cc5c4CCN(C2)[C@@H]13, the Potency is reported as “inactive”.
For BrCBr, the Potency was “inactive”.
For CC(C)(COCC1CO1)COCC1CO1 (stereo not given), the Potency was “inactive”.
For CCOc1cc(C(C)(C)C)ccc1C1COC(c2c(F)cccc2F)=N1 (stereo not given), the Potency was “inactive”.
For [Hg+2].[I-].[I-], the Potency was 6.16 µM (active).
With N#CCCSCCC#N the Potency was “inactive”.
In the case of N#CC(Cl)Cl, the Potency is reported as “inactive”.
For CC(C)(O)c1cnn2c(-c3ccc(F)c(-c4c(F)cccc4C#N)c3)cnc2n1, the Potency was 6.16 µM (active).
In the case of CCOC(=O)OC1=C(c2cc(C)ccc2C)C(=O)NC12CCC(OC)CC2 (stereo not given), the Potency is reported as “inactive”.
With C[C@]12CC[C@H]3[C@@H](CCC4=CC(=O)CC[C@@]43C)[C@@H]1CC[C@@H]2O the Potency was “inactive”.
For CN(C)C(=S)S, the Potency was “inactive”.
For COP(=O)(CCC(=O)NCO)OC, the Potency was “inactive”.
For C[C@H]1CC[C@@H]2[C@@H](C)[C@H]3[C@H](C[C@H]4[C@@H]5CC=C6CC(O[C@@H]7O[C@H](CO)[C@H](O)[C@H](O[C@@H]8O[C@H](CO)[C@@H](O)[C@H](O)[C@H]8O)[C@H]7O[C@H]7O[C@@H](C)[C@H](O)[C@@H](O)[C@H]7O)CC[C@]6(C)[C@H]5CC[C@]34C)N2C1 (stereo not given in full), the Potency was 8.99 µM (active).
In the case of O=CC(Br)(Br)Br, the Potency is reported as “inactive”.
With C=CC(=O)OCCCCOC(=O)C=C the Potency was “inactive”.
With CCCN(CCC)c1c([N+](=O)[O-])cc(S(N)(=O)=O)cc1[N+](=O)[O-] the Potency was 31.6 µM (active).
With BrC(Br)Br the Potency was “inactive”.
With O=[N+]([O-])c1ccc2ccc3cccc4ccc1c2c34 the Potency was “inactive”.
For CCOP(=S)(OCC)SCCS(=O)(=O)CC, the Potency was “inactive”.
For O=C(O)C1C2CCC(O2)C1C(=O)O (stereo not given), the Potency was “inactive”.

From PubChem BioAssay (Tox21)
Potency is read from the fitted curve at half-maximal effect.
